Assay results from PubChem BioAssay (EPA / NIEHS).
The source made the active and inactive calls. The calls were made as follows: active = hit-call score of the fitted dose curve at least 0.9, where 1 is the maximum; inactive = score below 0.9.

Read-out: Transforming Growth Factor (TGFB1), TGFB1 (gene 7040)
Test: LTEA_HepaRG_TGFB1: Life Technologies and Expression Analysis (LTEA) Assay for Transforming Growth Factor (TGFB1) Transporter using HepaRG (AID 2283533)
Conditions: mRNA level, 48 h; actives raise or lower the signal
Protocol: LTEA_HepaRG is a cell based, multiplexed-readout assay that uses HepaRG, a human liver cell line, with measurements taken at 48 hours after chemical dosing on a 96-well plate.LTEA_HepaRG_TGFB1 is one of 102 assay component(s) measured in the LTEA HepaRG cell culture assay. It is a marker of Cell proliferation, survival, death.Data from the assay component LTEA_HepaRG_TGFB1 was analyzed into 1 endpoint. This assay endpoint, LTEA_HepaRG_TGFB1, was analyzed with bidirectional fitting relative to DMSO as the negative control and baseline of activity. Using a type of inducible reporter, measures of mRNA induction for gain or loss-of-signal activity can be used to understand regulation of transcription factor activity. To generalize the intended target to other relatable targets, this assay endpoint is annotated to the growth factor intended target family, where the subfamily is transforming growth factor beta.
A total of 1060 chemcials from the ToxCast library were tested in eight-point concentration-response experiments. Cell culture and cytotoxicity assays were conducted at Thermo Fisher Scientific's Custom Services facility (Madison, WI). A single lot of human HepaRG cells (Thermo Fisher Scientific, Frederick, MD) was used for the cell culture experiments. 96-well format collagen type I coated plates of human HepaRG cells were prepared using established methods. Briefly, cryopreserved HepaRG cells were thawed, plated at a density of approximately 100,000 cells/well in HepaRG Thaw, Plate, and General Purpose media (HPRG770, Thermo Fisher Scientific), and incubated for 48 hours. 0.5% DMSO was selected as vehicle control to balance the requisite need of DMSO in HepaRG cultures to maintain differentiation (for example, baseline metabolism, proportions of hepatocytes vs. cholangiocytes), while enabling further hepatic receptor pathway activation (for example, PXR and CAR) in response to chemical exposure. 48 hours after plating, the culture medium was replaced with HepaRG Serum-Free Incudtion Media. Cells were exposed to each test chemical in duplicate and maintained in CO2 incubators for another 48 hours. Chemical plates were thawed to room temperature and 200x concentrations of treatment groups were prepared. 8-point conentration-reponse curves were made with the highest exposure at 100 uM, followed by half-log dilutions, all in 0.5% DMSO. Each test plate contained variouse controls, induction positive controls (1mM phenobarbital), cytotoxicity positive controls ([…] aflatoxin B1), vehicle controls (0.5% DMSO), and total lysis controls (0.5% DMSO). Cell morphology images were taken using an Essen IncuCyte FLR automated microscope, with six 96-well plates imaged in about 24 minutes. Images were captured and exported and JPEG files. Spent culture media was transfered to black-well plates for the LDH assay, and remaining media was sorted at -80 C for later use. Cells were treated with RLT buffer and frozen until shipped for gene expression analysis. Total RNA was isolated from the cell suspension in 75 uL of Buffer RLT (Qiagen, Germantown, MD 20874) by Quintiles/Expression Analysis (Durham, NC) using a custom isolation procedure. Total RNA from each plate well was transferred to a preamplification plate. Fluidigm's 96.96 Dynamic ArrayTM (Fluidigm, Amsterdam, the Netherlands) technology was used for gene expression analyses by quantitative reverse transcription polymerase chain reaction (qRT-PCR, performed by Quintiles/Expression Analysis, Durham, NC)89. Standard TaqManTM Assays (Applied Biosystems/ThermoFisher Scientific, Foster City, CA) were used to assess the expression of 93 genes selected based on their selectivity and sensitivity to important hepatic receptors known to be modulated by environmental chemicals; importance in human hepatocyte functionality; and hepatotoxicity. […]

SMILES | outcome | AC50
CC(C)(C)c1cc(O)c(C(C)(C)C)cc1O | inactive | –
COCCOCCOC | inactive | –
CCOC(=O)C(C)(C)Oc1ccc(Cl)cc1 | inactive | –
C1CCC(SSC2CCCCC2)CC1 | inactive | –
COc1cc(S(=O)(=O)O)c(C)cc1N=Nc1c(O)ccc2cc(S(=O)(=O)O)ccc12 | inactive | –
CCCc1cc(=O)[nH]c(=S)[nH]1 | inactive | –
C[C@]12C=CC(=O)C=C1CC[C@@H]1[C@@H]2C(=O)C[C@@]2(C)[C@H]1CC[C@]2(O)C(=O)CO | inactive | –
Cc1ccc2ncccc2c1 | inactive | –
Cc1nc(-c2ccc3c(c2)CCN(CCC2CCC(NC(=O)/C=C/c4ccc(F)cc4)CC2)CC3)no1 (stereo not given) | inactive | –
Nc1nc(N)c2nc(CNc3ccc(C(=O)N[C@@H](CCC(=O)O)C(=O)O)cc3)cnc2n1 | inactive | –
CCOc1ccc2c(c1)C(C)=CC(C)(C)N2 | inactive | –
Cc1oc(-c2ccccc2)nc1CCOc1cccc2c1ccn2CCC(=O)O | – | 16.9 µM (active)
C[Si]1(C)O[Si](C)(C)O[Si](C)(C)O[Si](C)(C)O1 | inactive | –
Cc1cccc(Nc2cc(Cl)nc(SCC(=O)O)n2)c1C | inactive | –
CC1=C(/C=C/C(C)=C/C=C/C(C)=C/CO)C(C)(C)CCC1 | inactive | –
Cc1ccc(C)c(C)c1 | inactive | –
CCCCCCCC=O | inactive | –
CCCCCC(=O)O | inactive | –
COC(=O)c1ccc(O)cc1 | inactive | –
CC1(C)NC(=O)NC1=O | inactive | –

SMILES | outcome | AC50
CC(=O)OCCOCCOCCOC(C)=O | inactive | –
CCNc1cccc(C)c1 | inactive | –
CNCc1cc(F)ccc1Oc1ccc(Cl)c(Cl)c1 | inactive | –
Oc1ccc2c(c1)OC[C@@H](N1CCC(O)(c3ccc(F)cc3)CC1)[C@H]2O | inactive | –
CCCCCCCCCCO | inactive | –
CCCCCCCCCCCCCO | inactive | –
Cc1ccccc1Cl | inactive | –
CCc1c(C(=O)NN2CCCCC2)nn(-c2ccc(Cl)cc2Cl)c1-c1ccc(Br)cc1 | – | 13.2 µM (active)
Cc1ccc(Cl)cc1 | inactive | –
CCCCCCCCCCCCCCCCCC(=O)O | inactive | –
CCCCCCCCCCC | inactive | –
Cc1cccc([N+](=O)[O-])c1C | inactive | –
Cc1ccc(C)c(O)c1C | inactive | –
CNC(=O)[C@H]1O[C@@H](n2cnc3c(NCc4cc(Cl)ccc4OCc4cc(C)no4)ncnc32)[C@H](O)[C@@H]1N | inactive | –
COc1ccc(S(=O)(=O)N2C(=O)[C@@](c3ccccc3OC)(N3C[C@H](O)C[C@H]3C(=O)N(C)C)c3cc(Cl)ccc32)c(OC)c1 | – | 19.1 µM (active)
COc1cc(C=O)ccc1O | inactive | –
O=C(OCCCCCOC(=O)c1ccccc1)c1ccccc1 | – | 3 µM (active)
COc1ccc(C)cc1N | inactive | –
CC(=O)C(C)=CC1C(C)=CCCC1(C)C (stereo not given) | inactive | –
CN1CCN(Cc2cc(-c3ccc4[nH]c(=O)oc4c3)co2)[C@@H](c2ccc(F)cc2)C1 | – | 62 µM (active)
